Mtb FBA inh: inhibits M. tuberculosis FBA enzyme; P9WQA3; 360,000 tested, 2.3% active; purified M. tuberculosis FBA, fluorescence read-out; inhibition, % at 1 µM; in the data active = inhibition above about 27%
Target sequence (P9WQA3 whole entry, looked up): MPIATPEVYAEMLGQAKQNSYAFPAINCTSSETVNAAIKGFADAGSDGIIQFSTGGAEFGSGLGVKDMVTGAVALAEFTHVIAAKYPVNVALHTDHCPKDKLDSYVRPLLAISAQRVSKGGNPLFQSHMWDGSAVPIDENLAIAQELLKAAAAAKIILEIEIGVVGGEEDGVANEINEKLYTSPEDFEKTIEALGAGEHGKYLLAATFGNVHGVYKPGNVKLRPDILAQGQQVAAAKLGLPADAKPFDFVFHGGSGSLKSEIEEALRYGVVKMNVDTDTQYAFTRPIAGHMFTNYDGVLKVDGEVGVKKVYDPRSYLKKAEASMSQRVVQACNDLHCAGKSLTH
3CLpro inhibitor: SARS-CoV 3CLpro protease inhibition; recombinant SARS-CoV 3CLpro, quenched FRET peptide cleavage; AID 1706; P0C6X7; 290,000 tested, 0.14% active; inhibition, % at 6 µM; in the data active = inhibition above about 12%
GDH-TPI counter: GDH-TPI coupled enzyme inhibition counter-screen; GDH-TPI coupled enzyme counterscreen, NADH absorbance; inhibition, % at 4.8 µM; 360,000 tested, 1.2% active; in the data active = inhibition above about 30%
Mtb BioA inh: BioA (M. tuberculosis) enzyme inhibition; purified M. tuberculosis BioA enzyme, plate reader; inhibition, % at 9.99 µM; 360,000 tested, 0.096% active; AID 602481; in the data active = inhibition above about 40%
FadD28 binding: M. tuberculosis FadD28 bisubstrate binding inhibition; FadD28 bisubstrate probe binding, fluorescence polarization; inhibition, % at 12.5 µM; 360,000 tested, 0.22% active; in the data active = inhibition above about 8.5%, passing the limit was not always enough
Large screens that a line does not name were inactive. Compounds with a hit are over-represented: about 3.1% of the library has one in this group of screens.

O=c1nc(/C=C/c2ccc(O)c(O)c2)oc2ccccc12	GDH-TPI counter 44
COc1ccc(OC)c(N=c2oc3cc(O)ccc3cc2C(N)=O)c1	Mtb FBA inh 116
CC(=O)c1c(COC(=O)c2cccc(C)c2)nc2ccccc2[n+]1[O-]	GDH-TPI counter 31 (no result: Mtb BioA inh)
Nc1nn(-c2ccccc2)nc1C(=O)OCc1ccccc1F	Mtb FBA inh 135 (no result: Mtb BioA inh)
CC(C)CCn1c(N)c(C(=O)OCC2CCCO2)c2nc3ccccc3nc21 (configuration not stated)	Mtb FBA inh 134
COc1cccc(/C=C(\C#N)c2nc3ccccc3[nH]2)c1OCC(=O)O	GDH-TPI counter 35
Cc1ccc(S(=O)(=O)N(C)C[C@@H]2Oc3ccc(NC(=O)Cn4cnnn4)cc3CC(=O)N([C@@H](C)CO)C[C@@H]2C)cc1	none (no result: Mtb FBA inh, 3CLpro inhibitor, GDH-TPI counter, FadD28 binding)
CCN1CCN(c2ccc(S(=O)(=O)N3CCCCC3)cc2NC(=O)/C=C/c2ccc(OC)c(OC)c2)CC1	none (no result: 3CLpro inhibitor)
COc1ccc(N2CCN(C(=O)C3CCCN(S(=O)(=O)c4c(C)noc4C)C3)CC2)cc1 (configuration not stated)	none
O=c1oc2c(CN3CCOCC3)c(O)c(Cl)cc2c2c1CCC2	none (no result: Mtb FBA inh)
O=[N+]([O-])c1cc([N+](=O)[O-])c2oc(-c3ccccc3)c(Br)c2c1O	FadD28 binding 26
CSc1ccc(/C=N/NC(=O)c2ccc3nc[nH]c3c2)cc1	GDH-TPI counter 48 (no result: 3CLpro inhibitor)
Cc1ccc(-c2ccc([C@@H]3[C@H](CO)N4CCCCN(C(=O)Nc5ccccc5)C[C@@H]34)cc2)cc1	none (no result: Mtb FBA inh, 3CLpro inhibitor, GDH-TPI counter, FadD28 binding)
Cn1c(=O)c2nc3ccccc3nc2n(C)c1=O	none
CN(Cc1ccccc1)C1=CC(=[N+]2CCCC2)CC(C)(C)C1	GDH-TPI counter 52
CC(C)C#Cc1ccc2c(c1)O[C@H](CN(C)CC1CCOCC1)[C@@H](C)CN([C@@H](C)CO)S2(=O)=O	none (no result: Mtb FBA inh, 3CLpro inhibitor, GDH-TPI counter, FadD28 binding)
CCN(CC)c1nc(N)c2c(N)nc3c(c2c1C#N)CC(c1ccccc1)O3 (configuration not stated)	none
O=C(N/N=C/c1cccnc1)c1ccccc1NS(=O)(=O)c1cccs1	none
CCOC(=O)COc1ccccc1/C=N\NC(=O)c1cc2c(ccc3ccccc32)o1	GDH-TPI counter 31
CCOC(=O)/C=c1\s/c(=C\c2c(OC)ccc3ccccc23)c(=O)n1CC(=O)NCC1CCCO1 (configuration not stated)	GDH-TPI counter 38
O=C(NC1CCCCC1)N(Cc1cc2cc3c(cc2[nH]c1=O)OCCO3)C1CCCCC1	GDH-TPI counter 35
CCCN(C)C[C@@H]1OCCCC[C@@H](C)Oc2ccc(NC(=O)CCC(F)(F)F)cc2C(=O)N([C@@H](C)CO)C[C@@H]1C	none (no result: Mtb FBA inh, 3CLpro inhibitor, GDH-TPI counter, FadD28 binding)
FC(F)(F)c1cnc(N/N=C/c2ccncc2)c(Cl)c1	GDH-TPI counter 57 (no result: Mtb BioA inh)
O=C(Nc1ccc(/C=C/c2nc3ccccc3o2)cc1)c1ccc(F)cc1	GDH-TPI counter 33
COc1ccc(S(=O)(=O)N[C@@H]2C=C[C@H](CC(=O)N3CCN(c4ccccc4)CC3)O[C@@H]2CO)cc1	none (no result: Mtb FBA inh, 3CLpro inhibitor, GDH-TPI counter, FadD28 binding)
CCOC(=O)c1sc(NC(C)=O)cc1C	none
CC1Oc2ccccc2C=C1/C=N\NC(=O)c1cccnc1 (configuration not stated)	GDH-TPI counter 47.6
Cc1cccc(-c2ccc([C@@H]3[C@@H](CO)N4CCCCN(S(=O)(=O)c5cccs5)C[C@@H]34)cc2)c1	none (no result: Mtb FBA inh, 3CLpro inhibitor, GDH-TPI counter, FadD28 binding)
O=C(O)C[C@H]1C=C[C@@H](NC(=O)c2ccncc2)[C@H](CO)O1	none (no result: Mtb FBA inh, 3CLpro inhibitor, GDH-TPI counter, FadD28 binding)
O=C(c1ccc(Cl)cc1)N1CCC2(CC1)OCCO2	none
CCOC(=O)c1[nH]c2ccc(C)cc2c1N	none
O=C(N/N=C/c1ccc([N+](=O)[O-])o1)c1ccccc1NS(=O)(=O)c1cccs1	GDH-TPI counter 32
CC(NC(=O)c1ccco1)C1CCCO1 (configuration not stated)	none
COc1ccc(-n2c(C)cc(/C=C3\C(=N)N4N=C(CC(=O)N5CCOCC5)SC4=NC3=O)c2C)cc1	GDH-TPI counter 46
Cc1cccc(-n2c(C)cc(/C=N/NC(=O)c3ccc(CN4CCOCC4)cc3)c2C)c1	GDH-TPI counter 45 (no result: Mtb BioA inh)
NC(=O)c1cc2ccc(O)cc2oc1=Nc1ccccc1	Mtb FBA inh active
CCN(CC)c1nc(N)c2c(N)n(-c3ccccc3C)c(=S)c(C#N)c2c1C#N	GDH-TPI counter 44, FadD28 binding 8.3
Cn1ncnc1SCc1cn2cccnc2n1	Mtb FBA inh 130 (no result: Mtb BioA inh)
O=C(Nc1ccc(F)cc1)Nc1ccc2c(c1)[C@H]1C[C@@H](CC(=O)N3CCCCC3)O[C@H](CO)[C@H]1O2	none (no result: Mtb FBA inh, 3CLpro inhibitor, GDH-TPI counter, FadD28 binding)
O=c1[nH]c2ccccc2nc1/C=C/c1ccc(F)cc1	none
COc1ccc(NC(=O)N(C)C[C@H]2Oc3c(NC(=O)c4cc(C)nn4C)cccc3C(=O)N([C@H](C)CO)C[C@@H]2C)cc1	none (no result: Mtb FBA inh, 3CLpro inhibitor, GDH-TPI counter, FadD28 binding)
COc1ccc(/C=C/C(=O)NC(=S)Nc2ccc(S(=O)(=O)Nc3nccnc3OC)cc2)cc1	GDH-TPI counter 49
CN(C)CCCN1C(=O)c2cccc3cccc(c23)C1=O	Mtb FBA inh 34.2
C#C[C@]1(O)CC[C@H]2[C@@H]3CCC4=CC(=O)CC[C@@H]4[C@H]3CC[C@@]21C	none (no result: 3CLpro inhibitor)
COc1cccc(C(=O)Nc2ccc3c(c2)C(=O)N(C)C[C@@H](OC)[C@H](C)CN(CC2CC2)[C@H](C)CO3)c1	none (no result: Mtb FBA inh, 3CLpro inhibitor, GDH-TPI counter, FadD28 binding)
CO[C@@H]1CN(C)C(=O)c2ccc(NC(C)=O)cc2OC[C@@H](C)N(C(=O)Cc2ccccn2)C[C@H]1C	none (no result: Mtb FBA inh, 3CLpro inhibitor, GDH-TPI counter, FadD28 binding)
Cc1cc(NCCCO)n2c(nc3ccccc32)c1C#N	Mtb FBA inh 181
CCNC(=O)C[C@H]1C=C[C@H](NC(=O)C2CC2)[C@H](CO)O1	none (no result: Mtb FBA inh, 3CLpro inhibitor, GDH-TPI counter, FadD28 binding)
CC(C)C[C@H](NC(=O)CCCn1nnc2ccccc2c1=O)C(=O)O	GDH-TPI counter 58.9
O=C(N/N=C\c1ccc(Cl)s1)C1COc2ccccc2O1 (configuration not stated)	none
COc1ccc(/C=N/NC(=S)Nc2cc(S(=O)(=O)N3CCOCC3)ccc2N2CCOCC2)cc1O	GDH-TPI counter 42 (no result: Mtb BioA inh)
COc1ccc(NC(=O)N(C)C[C@@H]2Oc3ccc(NC(=O)Nc4ccc(C(F)(F)F)cc4)cc3CC(=O)N([C@@H](C)CO)C[C@H]2C)cc1	none (no result: Mtb FBA inh, 3CLpro inhibitor, GDH-TPI counter, FadD28 binding)
S=c1nccc(-c2ccc3c(c2)CCO3)[nH]1	GDH-TPI counter 49
C/C=C(\C)c1nnc(NC(=O)c2ccco2)s1	GDH-TPI counter 33
CN(C)CC(=O)Nc1ccc2c(c1)[C@@H]1C[C@@H](CC(=O)NC3CCCC3)O[C@@H](CO)[C@@H]1O2	none (no result: Mtb FBA inh, 3CLpro inhibitor, GDH-TPI counter, FadD28 binding)
Cc1ccc(-n2c(C)cc(C=C(C#N)C#N)c2C)cc1	GDH-TPI counter 39
Cc1nc(Nc2ccccc2)sc1C(=O)Nc1ccccc1	none (no result: Mtb BioA inh)
C[C@H]1CN([C@@H](C)CO)C(=O)c2cc(C#Cc3ccccc3)cnc2O[C@@H]1CN(C)C(=O)C1CC1	none (no result: Mtb FBA inh, 3CLpro inhibitor, GDH-TPI counter, FadD28 binding)
CCOC(=O)CNC(=O)c1ccc(C)cc1	none
N#Cc1ncc(N=Cc2ccc(N(CCCl)CCCl)cc2)s1	GDH-TPI counter 52 (no result: 3CLpro inhibitor)
C=CCSc1nnc(-c2cc3c(s2)-c2ccccc2CC3)o1	Mtb FBA inh active
N#CCSc1nc2cc(C(=O)N3CCCC3)ccc2c(=O)n1Cc1ccccc1	none
O=C(N/N=C/c1c[nH]c2ccccc12)c1cc(-c2ccccc2)n[nH]1	GDH-TPI counter 37
Cn1c(=O)c2c(ncn2Cc2ccc(Cl)cc2)n(C)c1=O	FadD28 binding 16 (no result: Mtb BioA inh)
O=S(=O)(N[C@H]1CC[C@@H](CCn2cc(-c3cccnc3)nn2)O[C@H]1CO)c1ccc(F)cc1	none (no result: Mtb FBA inh, 3CLpro inhibitor, GDH-TPI counter, FadD28 binding)
C=CCc1ccc(OC)cc1	none (no result: 3CLpro inhibitor)
Clc1cccc(-c2nc3nc4ccccc4nc3n2Cc2ccccc2)c1	none (no result: Mtb BioA inh)
